Compound activity deposited in PubChem BioAssay by several laboratories.
The list is not random: actives were taken first. Their share in the collection is about 27%.
CYP2C9 inhib: blockers of cytochrome P450 2C9 activity – biochemical, luminescence, ADME assay, primary screen; CYP2C9 Supersomes, luciferin-H conversion; inhibition, % at 5 µM; P11712; 96,000 compounds, 20% hits;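 active = blocking of liver enzyme CYP2C9 beyond about 50% at 5 µM, limit read from the data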
EphB4 antag: EphB4-ephrin-B2 interaction antagonists, primary screen, biochemical, TNYL-RAW peptide probe, fluorescence polarization; Ephrin type-B receptor 4 (Homo sapiens), P54760; EphB4 LBD / TNYL-RAW-Alexa532 peptide; inhibition, % at 7 µM; 97,000 compounds, 0.15% hits; AID 720, 2007;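 active = inhibition above the screen-wide mean inhibition plus 3 SD, cut at about 15% in these data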;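 also: 0% = DMSO wells and 100% = excess unlabeled TNYL-RAW peptide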
CYP2C19 activ: human CYP2C19 activators, primary screen, biochemical, luminescence; Cytochrome P450 2C19 (Homo sapiens), P33261; recombinant CYP2C19, luciferin-H EGE luminescence; active compounds read high; 0 = fully inhibited enzyme, 1 = untreated enzyme; AID 1025, 2008; 96,000 tested, under 10 active; activation factor at 5 µM;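 active = activation factor of at least 2 at 5 µM in the primary screen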;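 also: 0 = wells with 2.5 mM tranylcypromine and 1 = vehicle-only wells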
CYP2C19 inh: blockers of cytochrome P450 2C19 activity – biochemical, luminescence, ADME assay, primary screen; 96,000 compounds, 21% hits; inhibition, % at 5 µM; CYP2C19 Supersomes, luciferin-H EGE luminescence, 30 min; P33261;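 active = CYP2C19 inhibition above a set limit at 5 µM in the primary screen, cut at about 50% in these data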;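 also: plate controls were negative control wells for no effect and 2.5 mM tranylcypromine positive control for full effect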
CYP2C9 activ: human CYP2C9 activators, primary screen, biochemical, luminescence. Cytochrome P450 2C9 (Homo sapiens), P11712. recombinant CYP2C9, luciferin-H conversion; active compounds read high; factor 1 = untreated enzyme, 0 = blocked. activation factor at 5 µM. 96,000 compounds, 1.4% hits. AID 1024, 2008;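 active = activation factor of 2 or more for CYP2C9 at a 5 µM dose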;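 also: 0 = sulfaphenazole-blocked wells and 1 = vehicle-only wells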
The depositor's hits bear a star; · = no result given.

SMILES	CYP2C9 inhib	EphB4 antag	CYP2C19 activ	CYP2C19 inh	CYP2C9 activ
COc1ccc2ncn(-c3ccccc3)c2c1	54.7*	-0.9	0.1	94.8*	0.5
O=C1C2C3C=CC(C3)C2C(=O)N1CNc1ccccc1 (stereo not given)	-43.0	1.3	1.1	-10.6	1.4
COC(=O)C1=C(C)N2C(=O)CSC2=NC1c1ccc2c(c1)OCO2 (stereo not given)	50.2*	·	0.4	64.7*	0.5
CCOC(=O)CSc1nnc(CNC(=O)Cc2ccccc2)n1C	-12.2	-8.3	1.1	-12.2	1.1
CCOc1cc(C(c2c(C)[nH][nH]c2=O)c2c(C)[nH][nH]c2=O)ccc1OC(=O)c1cccc([N+](=O)[O-])c1	53.9*	10.9	0.6	41.2	0.5
Cc1ccc(OCCCCn2ccnc2)c(Cl)c1	98.4*	-1.7	0	100.0*	0
CC(=O)N1CC2(C)CN(C(C)=O)CC(C)(C1)C2O (stereo not given)	-19.3	10.8	1	4.3	1.2
Cc1nnc2n(Cc3ccccc3)c(=O)c3c4c(sc3n12)CN(Cc1ccccc1)CC4	8.5	·	0.9	6.3	0.9
CCOC(=O)CCN(Cc1sccc1C)S(=O)(=O)c1ccc(F)cc1	65.6*	0.2	0.1	85.1*	0.3
CC1CN(Cc2nc3c(c(=O)n(C)c(=O)n3C)n2CC(O)CO)CC(C)O1 (stereo not given)	-1.4	2.9	1	4.2	1
COc1ccccc1-c1nc(-c2ccc(C)nc2OC)no1	4.1	13.4	0.4	61.5*	1
O=C(CSc1ncc(C(F)(F)F)cc1Cl)N1CCN(S(=O)(=O)c2ccccc2)CC1	0.4	3.6	0.2	81.0*	1
CCOC(=O)C1CCCN(C(=O)Cc2ccc(Cl)cc2)C1 (stereo not given)	76.3*	0.1	0.7	29.9	0.2
CC1(C)CC(=O)C(C=NCCN2CCN(CCCCS(=O)(=O)O)CC2)=C(O)C1	-17.0	-0.9	1.2	-17.0	1.2
COc1ccc(S(=O)(=O)N2N=C(C)Oc3ccccc3C2=O)cc1	8.6	-6.8	0.4	64.8*	0.9
NC(=O)C(c1ncc(C(F)(F)F)cc1Cl)c1c(Cl)cccc1Cl (stereo not given)	-4.1	3.7	0.6	44.6	1
O=C(NCCc1ccccc1)C1CCCN(S(=O)(=O)c2cnc[nH]2)C1 (stereo not given)	59.2*	-1.7	0.2	84.8*	0.4
COc1ccc(OCC(O)CN2C(=O)c3ccccc3S2(=O)=O)cc1 (stereo not given)	49.4	4.8	0.1	91.7*	0.5
CSc1nsc(SCC(=O)NC2CCCCC2)n1	1.4	3.4	0	95.9*	1
O=C(O)C1CC=CCC1C(=O)N1CCN(c2nc(-c3ccccc3)c3ccccc3n2)CC1 (stereo not given)	1.6	-8.7	1	-2.2	1
Cc1cc(NC(=O)CSC2=Nc3ccccc3C3=NC(Cc4ccccc4)C(=O)N23)n[nH]1 (stereo not given)	11.6	1.3	0.9	7.1	0.9
Cc1cc(-c2nn3c(C)nnc3s2)ccc1NC(=O)C(C)(C)C	·	-5.6	·	·	·
C/C(=N/NC(=O)c1cn(-c2cccc(C)n2)cn1)c1ccc(C)cc1	4.7	-0.2	0.9	7.1	1
Cc1ccc(NN2C(=O)C=C(c3ccc(Cl)cc3)C2=O)cc1	55.6*	-0.4	1	-4.6	0.4
CCOC(=O)N1CCN(C(=O)CS(=O)(=O)c2cn(Cc3ccc(Cl)cc3)c3ccccc23)CC1	47.7	1.6	0.9	10.8	0.5
SMILES	CYP2C9 inhib	EphB4 antag	CYP2C19 activ	CYP2C19 inh	CYP2C9 activ
COCCn1c(=S)[nH]c2cc(C(=O)NCC3CCCO3)ccc2c1=O (stereo not given)	51.8*	1.9	0.2	75.6*	0.5
CCN(CC)C(=O)CSc1nnc(-c2cccs2)n1Cc1ccco1	9.6	0.9	1	-0.8	0.9
O=C1CCc2cc(S(=O)(=O)N3CCN(c4cccc(C(F)(F)F)c4)CC3)ccc2N1	33.6	-13.2	0.8	17.6	0.7
O=[N+]([O-])c1nn(-c2ccc3c(c2)OCCO3)n(O)c1=NC1CCCC1	35.6	-0.4	0.7	34.6	0.6
CCOc1ccccc1OCCOc1ccccc1CC	1.8	0.6	0.7	30.4	1
Cc1cccc(NC(=O)CCCCCN2C(=O)c3ccccc3C2=O)n1	78.6*	5.6	0.8	24.0	0.2
CCCCOC(=O)n1c(SCC(=O)N(C)C)nc2ccccc21	77.1*	10.8	0.6	43.9	0.2
